From PubChem
A selection: hits, their analogues and other compounds. The true share with any hit is near 1.7%.
EBNA-1 inhibitor: blocks EBNA-1 binding to DNA. EBNA-1 DNA binding, fluorescence polarization. inhibition, % at 14.8 µM. 300,000 tested, 0.34% active; in the data active means inhibition above about 28%
LYPLA1 counter: LYPLA1 (human) inhibition in PME1 counter-screen; O75608; recombinant LYPLA1, FP-Rh probe fluorescence polarization; inhibition, % at 5.9 µM; 320,000 tested, 0.16% active;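 active means inhibition above the mean of all tested compounds plus 3 SD, set per campaign, cut at about 14% in these data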;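 further: inhibitors block serine hydrolase probe labeling of LYPLA1 so polarization falls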
PAD4 inh: PAD4 (human) enzyme inhibition; Q9UM07; recombinant PAD4, RCA probe fluorescence polarization; inhibition, % at 6.36 µM; 330,000 tested, 0.41% active; AID 485272;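 active means percent inhibition above a cutoff equal to the mean of all tested compounds plus 3 SD, cut at about 15% in these data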
LYPLA2 counter: blocks human lysophospholipase 2, a PME1 counter-screen | recombinant LYPLA2, FP-Rh probe fluorescence polarization | inhibition, % at 5.9 µM | 320,000 tested, 0.38% active | AID 2177;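 active means inhibition above the screen-wide mean plus 3 SD, limit set per campaign, cut at about 26% in these data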
ZTA counter: counter-screen for EBNA-1 inhibitors: inhibitors of Epstein-Barr virus ZTA; inhibition, % at 11 µM; ZTA-DNA binding, fluorescence polarization; 320,000 tested, 0.15% active; AID 2234; in the data active means inhibition above about 33%
Target sequence (P03206 whole entry, looked up): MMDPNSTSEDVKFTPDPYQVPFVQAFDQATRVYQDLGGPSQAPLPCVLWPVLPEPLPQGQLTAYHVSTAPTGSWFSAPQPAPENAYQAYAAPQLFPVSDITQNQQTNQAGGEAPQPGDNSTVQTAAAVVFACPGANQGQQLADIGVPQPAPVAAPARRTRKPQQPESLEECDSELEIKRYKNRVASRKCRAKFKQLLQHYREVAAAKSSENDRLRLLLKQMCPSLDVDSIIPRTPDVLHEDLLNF
GSTO1 counter: blocks human GSTO1 in RBBP9 counter-screen; inhibition, % at 5.96 µM; recombinant GSTO1, activity-based probe fluorescence polarization; P78417; 300,000 tested, 1.1% active; AID 1974;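 active means inhibition above the campaign mean inhibition plus 3 SD, cut at about 35% in these data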
GSTO1 confirm: GSTO1 (human) inhibition, confirmation; inhibition, % at 5.96 µM; 2,400 tested, 54% active; shares compounds with GSTO1 counter; recombinant GSTO1, probe fluorescence polarization; AID 2176;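 active means inhibition above the primary screen's cutoff, its mean inhibition plus 3 SD, cut at about 35% in these data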;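 further: loss of polarization as inhibitors block binding of rhodamine sulfonate ester activity probe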
ZTA inh confirm: confirmation of Epstein-Barr virus ZTA DNA binding inhibitors; inhibition, % at 11.1 µM; 320 tested, 30% active; shares compounds with ZTA counter; Zta-ZRE DNA binding, fluorescence polarization;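 active means mean inhibition across triplicate runs above the hit threshold derived for the original primary screen, cut at about 33% in these data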
EBNA-1 counter: counter-screen for ZTA inhibitors: EBNA-1 DNA binding inhibition | shares compounds with ZTA counter | fluorescence polarization | inhibition, % at 14.8 µM | 320 tested, under 10 active | AID 2362; call rule not given here
PAD4 FP conf: PAD4 (human) inhibition, confirmed. shares compounds with PAD4 inh. recombinant PAD4, RCA probe fluorescence polarization. inhibition, % at 6.36 µM. 1,200 tested, 28% active;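 active means mean inhibition across replicates above the hit cutoff set by the earlier primary screen, cut at about 15% in these data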;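 further: inhibitors block active-site labeling by the probe so polarization falls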
Each line names hits and unclear results; the compound was inactive in the other large screens (follow-up assays come after a bar, where shown).

O=C1c2cc(CO)cc(O)c2C(=O)c2c(O[C@@H]3OC(CO)[C@@H](O)[C@@H](O)[C@@H]3O)cccc21 (stereo partly drawn)	none
COc1ccccc1NC(=O)Nc1nc(CC(=O)Nc2cc(F)ccc2F)cs1	none
CC1=NN(c2ccc(Cl)cc2)C(=O)C1C(c1cccc(O)c1)c1c(C)[nH]n(-c2ccc(Cl)cc2)c1=O (stereo not drawn)	PAD4 inh 73, GSTO1 counter 66 | GSTO1 confirm 56 | PAD4 FP conf inactive
Cc1c(C(=O)N2CCN(C3CCS(=O)(=O)C3)CC2)oc2c(F)cccc12 (stereo not drawn)	none (no result: EBNA-1 inhibitor, GSTO1 counter)
Cc1ccc(S(=O)(=O)/N=C2\C=C(Nc3cccc(C(=O)O)c3)C(=O)c3ccccc32)c(C)c1	PAD4 inh 66, GSTO1 counter 93 | GSTO1 confirm 91 | PAD4 FP conf 50
C#Cc1ccc(CN2CCN(CCCc3ccccc3)C(CCO)C2)cc1 (stereo not drawn)	none
COC(=O)N1C(=O)[C@](c2ccsc2)(C(C)C)N1C(=O)OC	none
Cc1ccc(S(=O)(=O)/N=C2\C=C(Nc3cccc(C(=O)O)c3)C(=O)c3ccccc32)cc1	PAD4 inh 63, ZTA counter 33, GSTO1 counter 90 | GSTO1 confirm 85 | ZTA inh confirm 36 | EBNA-1 counter inactive | PAD4 FP conf 46
O=C(CN(C(=O)c1csnn1)c1ccc2c(c1)OCCO2)NCc1ccc(F)cc1	none
CC(C(=O)O)N1C(=O)/C(=C/C=C/c2ccco2)SC1=S (stereo not drawn)	ZTA counter 58, GSTO1 counter 64 | GSTO1 confirm inactive | ZTA inh confirm 73 | EBNA-1 counter inactive
Cc1cc2c(cc1S(=O)(=O)N1CCCCC1)OCC(=O)N2	none
Cc1nc([N+](=O)[O-])cn1CC(=O)c1ccccc1	none
CC1=NN(c2ccc(F)cc2)C(=O)C1C(c1cccc(O)c1)c1c(C)[nH]n(-c2ccc(F)cc2)c1=O (stereo not drawn)	PAD4 inh 69, GSTO1 counter 58 | GSTO1 confirm 36 | PAD4 FP conf inactive
CCCC(=O)Nc1ccc(-c2csc(N/N=C\c3ccncc3)n2)cc1	none
COc1ccc2c(c1)sc(N)[n+]2Cc1cc(C)cc2cccnc12	none
Cc1cccc(NC(=O)N2CCC(NC(=O)C3CCCCC3)CC2)c1	none
CC1(OC(=O)C2CCCC2)C(=O)C=C2C=C(c3ccsc3)N(CCc3ccccn3)C=C2C1=O (stereo not drawn)	PAD4 inh 19, GSTO1 counter 49 | GSTO1 confirm inactive | PAD4 FP conf inactive
O=C(CSc1nnc(-c2ccco2)o1)c1ccc([N+](=O)[O-])cc1	GSTO1 counter 46.8 | GSTO1 confirm inactive
CCN(CC)NC(=O)Nc1ccccc1	none
CC1CN(C(=S)Nc2cccc(Cl)c2Cl)CC(C)O1 (stereo not drawn)	none
N#CCSc1nnc(-c2sc3ccccc3c2Cl)o1	GSTO1 counter 40 | GSTO1 confirm inactive
N#Cc1sc2nc(-c3ccccc3)cc(-c3ccco3)c2c1N	PAD4 inh 46, GSTO1 counter 66 | GSTO1 confirm 78 | PAD4 FP conf 116
